Among the data in PubChem BioAssay are composite z-score, composite Z-score and z-score values, retold here.

Activity calls are given as the source filed them.

Test [1] deals with Albumin (Bos taurus) (UniProt P02769). In words: compounds binding labelled BSA control protein – biochemical, small-molecule microarray, Alexa647 label, 635/667 nm fluorescence, artefact control for SMM control protein annotation, profiling panel (AID 1118).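 Also: score merges 667 nm emission intensity and signal-to-noise per printed compound spot.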 Conditions: BSA-A647 binding, fluorescence 635 nm, higher = more signal.
Chain of Albumin (Bos taurus) (P02769 whole entry, looked up): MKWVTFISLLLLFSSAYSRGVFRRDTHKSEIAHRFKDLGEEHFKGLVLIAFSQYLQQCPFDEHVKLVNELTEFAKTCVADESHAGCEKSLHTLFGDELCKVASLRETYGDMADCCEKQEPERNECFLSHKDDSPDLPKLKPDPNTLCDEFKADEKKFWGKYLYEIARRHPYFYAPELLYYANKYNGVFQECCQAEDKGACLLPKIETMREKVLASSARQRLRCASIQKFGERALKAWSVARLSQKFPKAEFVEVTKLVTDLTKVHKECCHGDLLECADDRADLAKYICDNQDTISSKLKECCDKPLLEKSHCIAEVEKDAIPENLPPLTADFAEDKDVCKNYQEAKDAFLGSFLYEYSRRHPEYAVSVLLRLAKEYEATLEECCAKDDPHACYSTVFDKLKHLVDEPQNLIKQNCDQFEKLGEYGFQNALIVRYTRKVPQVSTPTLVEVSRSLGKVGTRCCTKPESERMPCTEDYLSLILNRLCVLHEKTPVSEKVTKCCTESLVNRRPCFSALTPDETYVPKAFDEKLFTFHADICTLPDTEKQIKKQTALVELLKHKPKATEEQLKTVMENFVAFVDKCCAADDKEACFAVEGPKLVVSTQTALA
Test [2] is described as follows: probe aXIP binding to arrayed compounds – biochemical, NeuroSMM set, 635/667 nm fluorescence, primary screen (AID 1119).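 Also: probe is the protein aXip251-270 applied at 1 µg/mL to compound-printed slides; binding of probe to printed compounds measured as 667 nm fluorescence plus signal to noise.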 Conditions: small-molecule microarray, higher = more signal, called active from +8 up or from −8 down.
A short description of test [3]: probe aNOTCH3 binding on compound microarray – biochemical, small-molecule microarray, 635/667 nm fluorescence, primary screen (AID 1120).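 Also: probe is a biotin-tagged antibody raised against NOTCH3 rather than NOTCH3 protein; score merges spot fluorescence near 667 nm with spot signal to noise.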 Conditions: higher = more signal.
Test [4] in a line: probe aNOTCH2 binding on compound microarray – biochemical, small-molecule microarray, 635/667 nm fluorescence, primary screen (AID 1121).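 Also: score merges feature fluorescence read at 667 nm with its signal to noise.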 Particulars: higher = more signal.
Test [5] addresses Carbonic anhydrase 2 (Homo sapiens) (UniProt P00918). In words: compounds binding carbonic anhydrase 2 – biochemical, small-molecule microarray, Alexa647-labelled CAII, profiling panel (AID 1122). Particulars: CAII-A647 binding fluorescence, higher = more signal.
Test [6] is described as follows: COS7 lysate on small-molecule microarray, probe aHis, 635 nm (AID 1123).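 Also: z-score combines 667nm fluorescence intensity with signal-to-noise per printed compound spot.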 Particulars: COS7 cell lysate, fluorescence, higher = more signal.
Test [7] is described as follows: probe aLAP1 signal on lysate-treated microarray – cell lysate, small-molecule microarray, COS7 lysate, primary screen (AID 1124).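 Also: lysate comes from COS7 cells expressing LAP1 and is applied at 0.3 µg/mL; score merges spot fluorescence near 667 nm with signal-to-noise over triplicate slides.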 Conditions: probe aLAP1, fluorescence, higher = more signal.
For test [8], the system named is Sam68 (KHDRBS1). In words: compounds binding KHDRBS1 protein – biochemical, small-molecule microarray, 635 nm fluorescence, primary screen (AID 1125).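 Also: score merges 667 nm channel intensity with signal to noise over triplicate slides.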 Particulars: higher = more signal.
For test [9], the system named is Chordin-like protein 2 (CHRDL2). In words: compounds binding chordin-like 2 – biochemical, small-molecule microarray, 635 nm fluorescence, primary screen (AID 1126).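 Also: printed compound slides probed with Chrdl2 protein at 4 µg/mL for 1 h at 4 C; score merges 667 nm emission intensity with signal to noise over three replicate slides.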 Conditions: fluorescence 635 nm, higher = more signal.
For test [10], the target named is Concanavalin-A (Canavalia ensiformis) (UniProt P02866). Nature of the test: compounds binding concanavalin A lectin – biochemical, small-molecule microarray, Alexa647 label, 635 nm, artefact control for SMM control protein annotation, primary screen (AID 1127).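 Also: z combines 667 nm emission intensity with signal-to-noise across three replicate slides.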 Conditions: ConA-A647 binding fluorescence, higher = more signal.
Chain of Concanavalin-A (Canavalia ensiformis) (P02866 whole entry, looked up): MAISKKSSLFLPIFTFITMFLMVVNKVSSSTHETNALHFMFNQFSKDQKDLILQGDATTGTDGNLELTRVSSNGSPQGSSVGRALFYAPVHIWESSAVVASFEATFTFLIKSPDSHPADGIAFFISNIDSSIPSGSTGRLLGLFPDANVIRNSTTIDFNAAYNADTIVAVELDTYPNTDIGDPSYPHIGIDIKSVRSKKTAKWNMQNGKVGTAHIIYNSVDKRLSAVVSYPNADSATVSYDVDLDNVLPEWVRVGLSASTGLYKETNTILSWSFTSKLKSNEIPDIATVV
Test [11] is described as follows: compounds binding Alexa647 anti-His antibody – biochemical, small-molecule microarray, 635 nm fluorescence, artefact control for SMM control protein annotation, primary screen (AID 1128).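 Also: score merges feature fluorescence with signal-to-noise for each printed compound spot.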 Conditions: higher = more signal.
Test [12] deals with Human papillomavirus type 1a E7 protein (residues 1-88). In words: HPV1a E7 small-molecule binders, primary screen, biochemical, small-molecule microarray, residues 1-88, 635 nm (AID 1129). Particulars: small-molecule microarray binding, fluorescence 635 nm; higher = more signal.
Test [13] concerns the target Focal adhesion kinase 1 (Homo sapiens) (UniProt Q05397). Nature of the test: PTK2 protein binding on printed compound slides – biochemical, small-molecule microarray, 635/667 nm fluorescence, BSA, DTT, primary screen (AID 1130).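 Also: composite of spot emission at 667 nm and signal to noise over triplicate slides.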 Conditions: 635 nm fluorescence, higher = more signal.
Test [14] has as its system Fibrinogen (Alexa647-labelled). Nature of the test: Alexa647-fibrinogen binding to printed small molecules – biochemical, small-molecule microarray, 635/667 nm fluorescence, artefact control for SMM control-protein annotation, profiling panel (AID 1131).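 Also: z-score merges 667 nm fluorescence with per-spot signal-to-noise over triplicate slides.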 Particulars: fibrinogen-A647 binding fluorescence, higher = more signal.
Test [15] has as its target Follistatin (Homo sapiens) (UniProt P19883). Nature of the test: FST protein binding to printed compounds – biochemical, small-molecule microarray, 635/667 nm fluorescence, primary screen (AID 1132). Conditions: 635 nm fluorescence, higher = more signal.
Test [16] concerns the target Fibroblast growth factor 2 (Homo sapiens) (UniProt P09038). In words: basic fibroblast growth factor binding to printed compounds – biochemical, small-molecule microarray, 635/667 nm fluorescence, primary screen (AID 1133). Particulars: FGF2, fluorescence 635/667, higher = more signal.
Test [17] can be described thus: JC-1 mitochondrial potential readout, lung cancer cells – cell-based, A549, JC-1 fluorescence, basal, 24 h, 100 nL, profiling panel (AID 1138).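 Also: A549 lung adenocarcinoma cells under basal conditions with no added stimulus; test concentration not given here.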 Conditions: higher = more signal.
Test [18] concerns Lefty1. Nature of the test: Lefty1 protein binding to printed compounds – biochemical, small-molecule microarray, 635/667 nm fluorescence, primary screen (AID 1139). Conditions: fluorescence 635/667, higher = more signal.
For test [19], the system named is wheat germ agglutinin (Triticum aestivum), Alexa647-labelled. In words: Alexa647-WGA lectin binding to printed small molecules – biochemical, small-molecule microarray, 635/667 nm fluorescence, artefact control for SMM control-protein annotation, profiling panel (AID 1140).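 Also: score merges 667 nm feature emission with signal to noise over triplicate slides.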 Conditions: WGA-A647 binding, 635 nm fluorescence, higher = more signal.
Test [20] concerns the target Luciferin 4-monooxygenase (Photinus pyralis) (UniProt P08659). In words: inhibition of purified Photinus pyralis luciferase – biochemical, luminescence, purified enzyme, 2006 set, primary screen (AID 1141).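 Also: cell-free assay with purified firefly luciferase at 100 ng per well in PBS; test concentration not given here.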 Particulars: purified firefly luciferase, SteadyGlo luminescence, 30 min; higher = more signal, called active from +8 up or from −8 down.

Chain of Follistatin (Homo sapiens) (P19883 whole entry, looked up): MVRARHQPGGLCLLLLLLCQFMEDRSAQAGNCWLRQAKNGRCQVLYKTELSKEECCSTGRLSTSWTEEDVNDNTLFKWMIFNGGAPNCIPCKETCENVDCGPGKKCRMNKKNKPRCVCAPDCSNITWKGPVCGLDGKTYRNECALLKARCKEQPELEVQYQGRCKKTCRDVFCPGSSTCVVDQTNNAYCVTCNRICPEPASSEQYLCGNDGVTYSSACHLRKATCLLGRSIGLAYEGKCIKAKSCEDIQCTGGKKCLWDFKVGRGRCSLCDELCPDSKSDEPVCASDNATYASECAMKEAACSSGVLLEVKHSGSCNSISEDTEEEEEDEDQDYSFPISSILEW
Chain of Fibroblast growth factor 2 (Homo sapiens) (P09038 whole entry, looked up): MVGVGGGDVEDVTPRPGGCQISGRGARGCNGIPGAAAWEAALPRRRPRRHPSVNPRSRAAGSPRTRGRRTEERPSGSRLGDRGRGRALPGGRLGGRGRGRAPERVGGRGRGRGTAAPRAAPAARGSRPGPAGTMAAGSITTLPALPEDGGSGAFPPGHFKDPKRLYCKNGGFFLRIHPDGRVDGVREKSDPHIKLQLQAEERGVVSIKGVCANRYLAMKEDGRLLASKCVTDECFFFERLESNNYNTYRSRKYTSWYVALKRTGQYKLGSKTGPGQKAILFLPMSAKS
Chain of Luciferin 4-monooxygenase (Photinus pyralis) (P08659 whole entry, looked up): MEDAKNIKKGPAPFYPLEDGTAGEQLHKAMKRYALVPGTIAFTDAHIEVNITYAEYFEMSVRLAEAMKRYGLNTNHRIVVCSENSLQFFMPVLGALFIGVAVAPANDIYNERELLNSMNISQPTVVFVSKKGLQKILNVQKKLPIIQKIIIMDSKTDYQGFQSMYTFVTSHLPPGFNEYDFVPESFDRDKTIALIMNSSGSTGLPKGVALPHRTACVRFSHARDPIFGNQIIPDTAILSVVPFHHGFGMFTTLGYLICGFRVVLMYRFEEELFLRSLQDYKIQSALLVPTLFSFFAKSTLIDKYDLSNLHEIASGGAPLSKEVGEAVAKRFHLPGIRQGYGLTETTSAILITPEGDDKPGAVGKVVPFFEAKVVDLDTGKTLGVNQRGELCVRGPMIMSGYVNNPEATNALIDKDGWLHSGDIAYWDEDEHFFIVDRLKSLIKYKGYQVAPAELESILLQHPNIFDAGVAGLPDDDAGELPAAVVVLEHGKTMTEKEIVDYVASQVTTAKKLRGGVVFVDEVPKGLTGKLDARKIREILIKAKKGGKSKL
Chain of Focal adhesion kinase 1 (Homo sapiens) (Q05397 whole entry, looked up): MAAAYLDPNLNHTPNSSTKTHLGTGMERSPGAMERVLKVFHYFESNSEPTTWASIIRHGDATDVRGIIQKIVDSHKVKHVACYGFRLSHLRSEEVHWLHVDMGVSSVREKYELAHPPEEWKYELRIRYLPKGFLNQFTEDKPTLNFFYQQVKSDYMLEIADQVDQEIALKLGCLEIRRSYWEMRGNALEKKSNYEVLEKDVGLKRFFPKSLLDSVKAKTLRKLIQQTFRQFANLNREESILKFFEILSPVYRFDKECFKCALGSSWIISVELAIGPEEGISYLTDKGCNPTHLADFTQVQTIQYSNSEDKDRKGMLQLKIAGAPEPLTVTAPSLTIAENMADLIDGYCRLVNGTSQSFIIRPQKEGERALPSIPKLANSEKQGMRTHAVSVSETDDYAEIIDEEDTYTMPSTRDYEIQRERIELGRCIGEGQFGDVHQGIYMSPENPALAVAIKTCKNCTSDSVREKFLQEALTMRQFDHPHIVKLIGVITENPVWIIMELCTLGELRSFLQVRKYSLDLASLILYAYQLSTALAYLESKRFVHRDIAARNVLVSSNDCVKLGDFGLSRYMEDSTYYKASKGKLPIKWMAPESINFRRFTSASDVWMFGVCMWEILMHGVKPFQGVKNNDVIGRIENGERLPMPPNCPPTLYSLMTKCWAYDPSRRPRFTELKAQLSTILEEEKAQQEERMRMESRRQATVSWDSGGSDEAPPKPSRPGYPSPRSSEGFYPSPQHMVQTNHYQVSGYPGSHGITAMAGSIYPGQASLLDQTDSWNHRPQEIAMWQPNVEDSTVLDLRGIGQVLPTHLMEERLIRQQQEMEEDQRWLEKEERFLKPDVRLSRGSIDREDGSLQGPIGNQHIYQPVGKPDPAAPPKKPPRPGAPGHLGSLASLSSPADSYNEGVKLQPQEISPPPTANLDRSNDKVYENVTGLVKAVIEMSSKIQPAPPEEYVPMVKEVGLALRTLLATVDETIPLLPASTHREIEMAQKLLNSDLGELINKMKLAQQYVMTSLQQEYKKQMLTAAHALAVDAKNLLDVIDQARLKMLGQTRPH

For the compound `O=C(NCc1ccccc1)[C@@H]1c2ccccc2C(=O)N(Cc2ccc(OC(F)(F)F)cc2)[C@H]1c1ccc(CO)cc1`, the composite z-score is 0.0192 in test [1]; -0.155 in test [3]; -0.11 in test [4]; 0.694 in [5]; 2.29 in test [6]; 0.633 in test [7]. For the same compound, the composite z-score in test [8] was 0.258; in test [9] it was -0.431; in test [10], -0.278; in [11] it was 2.71; in [12], 0.277; in [13] it was 0.442. Further, the composite z-score was -0.222 in [14]; 0.616 in [15]; 0.0415 in test [16]; -0.9 in test [18]; -0.416 in test [19]. Further, in [2], the composite Z-score is 2.41 (inactive). For the same compound, the results for the z-score in test [17] and in [20] were 2.79 and -0.828 (inactive), respectively.

For the compound `COCCOC(=O)N1C(=O)[C@@]2(c3cc(C#CCC(C(=O)OC)C(=O)OC)ccc31)[C@H](C(=O)Nc1nc3ccccc3s1)[C@H]1C(=O)O[C@H](c3ccccc3)[C@H](c3ccccc3)N1[C@@H]2c1ccc(O)cc1`, the composite z-score in test [1] was 0.268; in test [3], 0.512; in test [4] it was -0.0282; in test [5], 0.279; in test [6] it was 1.13; in test [7], 0.705. Further, the composite z-score in test [8] was determined as 1.3; in [9], 1.07; in test [10] it was 1.04; in test [11] it was 0.777; in test [12], 1.21; in test [13], 0.235. Also, the composite z-score in [14] is 0.461; in [15], 1.3; in test [16], 1.46; in test [18], 1.29; in [19] it was 0.762. Also, the composite Z-score in [2] was 0.247 (inactive). The z-score is -2.26 in test [17] and 0.258 (inactive) in [20].

For `C=C(COC)/C(=C/C[C@@H](OC(C)=O)c1ccccc1OCCO)c1cnc2ccccc2c1`, the composite z-score in test [1] was -0.209; in test [3], 0.199; in test [4], -0.084; in [5], 0.776; in [6], 1.09; in test [7] it was 0.542. For the same compound, the composite z-score worked out at 1.17 in test [8]; 0.765 in test [9]; 0.995 in [10]; 0.782 in [11]; 1.06 in [12]; 0.423 in [13]. The composite z-score was found to be 0.0866 in test [14]; 1.43 in test [15]; 1.12 in test [16]; 1.54 in test [18]; 1.2 in test [19]. Moreover, the composite Z-score in test [2] was 0.72 (inactive). Besides, the z-score is -0.159 in test [17] and -1.47 (inactive) in test [20].

Turning to `CC(C)C(O)C1C=CC2C(=O)NC(=O)C2N1Nc1ccccn1` (stereo not given), the composite z-score in [1] was 0.701; in [3], -0.0044; in test [4] it was -0.0464; in test [5], 0.722; in [6] it was 1.59; in [7], 0.331. The composite z-score is 0.472 in [8]; -0.369 in test [9]; 0.561 in test [10]; 1.25 in [11]; 0.218 in test [12]; -0.0716 in [13]. For the same compound, the composite z-score in test [14] was determined as 0.285; in test [15] it was 0.712; in test [16] it was 0.0205; in test [18] it was 0.129; in [19], 0.169. In addition, the composite Z-score in test [2] was 0.316 (inactive). The values for the z-score in test [17] and in [20] were 0.44 and -0.362 (inactive), respectively.

With `O=C1C2C=CC(C(O)C3CCCCC3)N(n3cnnc3)C2C(=O)N1Cc1ccccc1` (stereo not given), the composite z-score was 0.835 in [1]; 0.341 in test [3]; -0.0527 in test [4]; 0.597 in test [5]; 2.23 in test [6]; 0.343 in test [7]. Besides, the composite z-score in test [8] is 1.29; in test [9], -0.0651; in test [10] it was 0.698; in test [11] it was -0.526; in test [12] it was 1.17; in test [13], 0.377. Further, the composite z-score turned out to be 0.983 in test [14]; 1.26 in test [15]; 0.287 in test [16]; 1.27 in test [18]; 1.26 in [19]. Besides, in test [2], the composite Z-score is 0.288 (inactive). For the same compound, the z-score in test [17] was -1.96; in test [20], 1.54 (inactive).
